Reference: PubChem BioAssay AID759 (NMMLSC, 2007)
In all, about 190,000 compounds went through this assay and about 270 (0.14%) were called active. Roughly 2% stayed inconclusive and do not appear here. The entries come from a sample that favours actives as a whole. Values without a mark were called inactive.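 Rule for the calls: active = GTP binding activity at least 20% away from the 100% baseline, either lowered as inhibitor or raised as activator; inconclusive = flagged as likely green fluorescent, judged across all proteins in the well; inactive = the rest.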

biological target: GTPase HRas (Homo sapiens) (UniProt P01112); test: modulators of GTP binding to HRas wildtype, primary screen, biochemical, bead-based flow cytometry, multiplex (AID 759); settings: GST-Ras wt beads, Bodipy-FL-GTP binding, at 10 µM, actives lie on both sides;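 note: 0% = unlabeled GTP competition control and 100% = no-compound control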
Sequence (P01112 whole entry, looked up): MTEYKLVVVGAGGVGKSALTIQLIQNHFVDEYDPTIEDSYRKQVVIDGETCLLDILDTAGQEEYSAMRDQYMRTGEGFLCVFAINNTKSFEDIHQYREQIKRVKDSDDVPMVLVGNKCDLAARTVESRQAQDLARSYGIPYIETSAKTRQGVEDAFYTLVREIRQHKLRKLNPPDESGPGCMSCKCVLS

| Compound | GTP binding activity |
| --- | --- |
| CCOc1ccc(C2SCC(=O)Nc3c2c(C)nn3C2CCOC(C)(C)C2)cc1 (stereo not given) | 73% (active) |
| Cc1ccsc1C(=O)C1CCCN(Cc2ccc(O)cc2)C1 (stereo not given) | 98% |
| CCCC(C)n1[nH]c(=O)c2c1NC(=O)CSC2c1ccc(OC)c(OC)c1 (stereo not given) | 98% |
| COc1ccc(CN2C(=O)NC(=O)/C(=C\c3ccc(OC)c(OC)c3OC)C2=O)cc1 | 97% |
| CC1=CC(=Cc2sc3ccccc3[n+]2C)C=C(C)O1 | 103% |
